Measurements taken from PubChem BioAssay AID1259415 (National Center for Advancing Translational Sciences (NCATS), 2018).
About 18,000 (4.4%) of roughly 410,000 compounds were called active. Inconclusive results (about 7%) are left out. The full list was thinned out, with actives kept by preference. A number with no mark means an inactive call. Rule as the data show it: active = activity change below about -60%; inconclusive = no clear call, values can overlap the other calls; inactive = above about -39%.

Test: qHTS Assay for inhibitors of the human cytomegalovirus (HCMV)
Details: HFF cells, HCMV-luciferase reporter, 72 h; at 57.5 µM; active compounds read low
How it was run: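 HFF cells seeded 16 h at 37C, treated with compounds, infected with luciferase-reporter HCMV at MOI 1 PFU/cell; luciferase read at 72 h post infection, normalized to buffer-only and Salinomycin controls.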
% is scaled to controls: 0 for no effect and ±100 for the full control effect.

SMILES | activity change, negative = inhibition
CCSc1nnc(NC(=O)c2cc(=O)c3cc(C)c(C)cc3o2)s1 | 1.6%
Cc1[nH]n(-c2cccc(Cl)c2)c(=O)c1-c1ccc(Cl)cc1 | -66.9% (active)
CC1=CC(C)(C)Nc2ccc(OC(=O)CN3C(=O)C4CCCCC4C3=O)cc21 (stereo not given) | -63% (active)
CCc1ccc(NC(=O)c2sc3nc4c(cc3c2N)CN(CC)CC4)cc1 | -27.1%
CC1=Nc2cc(C(=O)N3CCC(C)CC3)ccc2Sc2ccc(Cl)cc21 | -34.1%
Cc1noc(/C=C/c2ccco2)c1S(=O)(=O)N1CCC(C(=O)Nc2ccc(Cl)cn2)CC1 | -79.9% (active)
O=C(NCc1ccc2c(c1)CCN2C(=O)c1ccccc1)c1ccccc1 | 13.7%
Cc1cn(C)c(CC(=O)NCc2ccccc2)c1C(=O)O | 16.2%
CCC(C)CN1CCC(CO)(Cc2ccccc2Cl)CC1 (stereo not given) | -7.29%
O=c1[nH]c2ccccc2n1C1CCN(C(c2ccnc3ccccc23)c2nnnn2Cc2ccccc2)CC1 (stereo not given) | -61.4% (active)
CC(=O)N1CCCc2cc(S(=O)(=O)N3CCC(C(=O)NCc4ccc(F)cc4)CC3)ccc21 | 7.04%
CC(=O)Nc1ccc(S(=O)(=O)N(C)CC(=O)NCCC2=CCCCC2)cc1 | -7.2%
CC(=O)Nc1ccc(S(=O)(=O)NC2(C(F)(F)F)C(=O)NC(C)=C2C#N)cc1 (stereo not given) | -29.9%
CCOC(=O)c1cc2cc(OC)ccc2n1C1CCN(C)CC1 | -32.2%
Cc1ccc(CNC(=O)C2CCCN2C(=O)NCc2ccccc2)cc1 (stereo not given) | 1.11%
Cc1cccc(OP(=O)(Oc2cccc(C)c2)OC(c2ccccc2)C(F)(F)F)c1 (stereo not given) | 19.6%
COc1ccc(CNC(=O)c2c[nH]c3c(OC)cc(OC)cc3c2=O)cc1 | -39%
CC(C)(C)[C@H]1C=C(C(=O)NCc2ccccc2)O[C@@H](OCc2ccc(CO)cc2)C1 | -2.88%
Cc1nc(N2CCOCC2)c2c(C(=O)NCc3cccc(Cl)c3)c(C)oc2n1 | -10.3%
COc1ccc(C(=O)c2c3ccc([N+](=O)[O-])cc3[n+]([O-])n2CCCN)cc1 | -65.8% (active)
CCC(=O)N1CCc2cc(Br)cc(S(=O)(=O)NCc3ccc(Cl)cc3)c21 | -9.15%
COc1ccc(NC(=O)C2=CC(c3ccc(OC)c(OC)c3)=NS(=O)(=O)N2C)cc1 | -70.9% (active)

SMILES | activity change, negative = inhibition
CC(C)(C)Oc1ccccc1Nc1nc(NCCO)nc(N2CCCC2)n1 | 1.45%
Cc1cccc(NC(=O)C2CCN(S(=O)(=O)c3c(C)noc3/C=C/c3ccco3)CC2)c1 | -40%
Cc1cc(Nc2ccc(Br)cc2F)n2ncnc2n1 | 3.15%
COc1ccc(N2C(=O)CCC(C(=O)N(C)C3CCCCC3)C2c2ccc(OC)c(OC)c2)cc1 (stereo not given) | -12.4%
Cc1cccc(OP(=O)(Nc2c(C)n(C)n(-c3ccccc3)c2=O)Oc2cccc(C)c2)c1 | -36.3%
C=CCN1C(=O)C(O)(CC(=O)c2ccccn2)c2ccccc21 (stereo not given) | 51.3%
Cc1[nH]c2ccccc2c1/C=C(/C#N)C(=O)NC(C)C | -36.7%
Cc1ccc(C)c(Cn2c(C(=O)O)c(CNCc3cccs3)c3ccccc32)c1 | -8.87%
COc1ccc(N2CCN(c3nc(-c4ccccc4F)nc4ccccc34)CC2)cc1 | -30%
Cc1c(NC(=O)Nc2ccc(F)c(Cl)c2)c(=O)n(-c2ccccc2)n1C | 1.88%
NC(=O)C1CCN(C(=O)c2ccc(F)c(S(=O)(=O)N3CCOCC3)c2)CC1 | -6.8%
COc1ccc(S(=O)(=O)N2CCN(C(=S)NCC3CCCO3)CC2)cc1OC (stereo not given) | 4.06%
CCOc1ccc(S(=O)(=O)c2cn(Cc3ccc(OC)cc3)c3ccc(F)cc3c2=O)cc1 | 5.49%
Cc1c(CNC2CCCCC2)c(C(=O)O)c(C)n1Cc1cccc(Cl)c1 | -85.4% (active)
COCCNC(=O)c1ccc(-n2c(SCc3cccnc3)nc3ccccc3c2=O)cc1 | -38.3%
CCCc1cc(=O)n2[nH]c(C)c(-c3ccc(Cl)cc3)c2n1 | 4.01%
CC(=O)N1CCC(C(=O)OCc2ccc(Cl)cc2)(c2ccccc2)CC1 | 7.78%
CCOc1ccc(CCN2C(=O)C(=O)N([C@@H](CC(C)C)CN3CCC[C@H]3CN3C(=O)C(=O)NC[C@@H]3Cc3ccccc3)C[C@@H]2CC(C)C)cc1 | -7.85%
O=C(CC1Oc2ccccc2NC1=O)NCc1ccc(F)cc1 (stereo not given) | -9.67%
Cc1ccc(CCNC(=O)C2CCN(c3nnc(-n4cccc4CNc4ccc(C)cc4)s3)CC2)cc1 | -72.7% (active)
CC(C)(C)Nc1nc(-c2ccccn2)nc2ccccc12 | -100% (active)
CC(C)CCC(C)NC(=O)c1ccc2nccnc2c1 (stereo not given) | 43%

SMILES | activity change, negative = inhibition
CC(C)(C)c1cc(C(=O)NN)n(Cc2ccc(Cl)cc2Cl)n1 | -79.4% (active)
CCCN1C(=O)C(O)(CC(=O)c2ccc(CC)cc2)c2cc(Br)ccc21 (stereo not given) | -70.2% (active)
COc1ccc(Cn2c(=O)n(-c3ccccc3C)c(=O)c3c4c(sc32)CN(C(C)=O)CC4)cc1 | 3.89%
Cc1ccc(/C=C(\C#N)C(=O)Nc2cc(C)ccc2C)cc1 | -15.9%
CCN(CC)c1ccc2oc(=O)c(C)nc2c1 | -70.4% (active)
COc1ccc(CNC(=O)c2cc3cccc(OC)c3oc2=O)cc1 | -88.7% (active)
COC(=O)c1sc2ncccc2c1-n1c(C)ccc1C | -10.3%
CC(=O)c1cccc(NC(=O)C2CCCN(S(=O)(=O)c3cccc4nonc34)C2)c1 (stereo not given) | 8.09%
O=C(CCn1nnc2ccccc21)OCC(=O)c1ccc([N+](=O)[O-])cc1 | 2.27%
COc1ccc(C2C(=O)N(C3CCCCCC3)CC(=O)N2CCc2ccc(Cl)cc2)cc1OC (stereo not given) | -12.5%
Cn1c(C(=O)N2CCC(C(=O)N3CCN(c4ccccc4)CC3)CC2)cc2sccc21 | -22.9%
Cc1cc(Nc2cccc(C(F)(F)F)c2)nc2ccc(NC(=O)c3ccc(=O)[nH]c3)cc12 | -15.4%
CC(=O)N1c2ccc(S(=O)(=O)N3CCCCCC3)cc2CC1C(=O)NCc1ccccc1C (stereo not given) | 8.34%
CCN(CC)CCNc1ncnc2c1cnn2-c1cc(Cl)ccc1C | -19.7%
O=C(Nc1ccc(Cl)cc1)c1csc([C@@H]2O[C@H](CO)[C@H](O)[C@H](O)[C@H]2O)n1 | 16.2%
CC(=O)C[C@@H](O)CC(=O)[C@H]1OC(=O)CCCCCCc2ccccc21 | 6.44%
Cc1ccccc1OCCC(=O)OCC(=O)NC(C)c1ccccc1 (stereo not given) | 145%
Cc1cc(C)n(C(=O)c2ccc(C)c(S(=O)(=O)N3CCOCC3)c2)n1 | -11.1%
Cc1ccc(O)c(NC(=O)c2cc(-c3ccco3)on2)c1 | -60.7% (active)
O=C(NCCCN1CCCCC1)C1CC(=O)N(CCc2ccccc2)C1 (stereo not given) | 0.846%
C=CS(=O)c1sc(Cl)c(N2CCOCC2)c1[N+](=O)[O-] (stereo not given) | -29.1%
COc1ccc(S(=O)(=O)N2CCOCC2)cc1NC(=O)CSc1ncnc2ccccc12 | -109% (active)

SMILES | activity change, negative = inhibition
O=C(Nc1ccccc1N1CCCC1)c1ccc(F)c(S(=O)(=O)N2CCOCC2)c1 | -11.8%
OCC1(CCc2ccccc2)CCN(Cc2ccc3nsnc3c2)CC1 | 13.2%
CC(=O)N1CCCc2cc(S(=O)(=O)N3CCC(C(=O)NCc4ccc(C)cc4)CC3)ccc21 | -4.1%
O=c1[nH]c2ccccc2n1C1CCN(C(c2ccccc2)c2nnnn2Cc2ccccc2)CC1 (stereo not given) | -93.7% (active)
COc1ccc(CNC(=O)CSc2nc3ccccc3nc2Cc2ccccc2)cc1 | -15%
COC(=O)c1cc(NC(=O)c2cnc(SC)nc2-c2ccccc2)cc(C(=O)OC)c1 | 22.8%
CCOC(=O)N1CCN(C(c2ccnc3ccccc23)c2nnnn2-c2c(C)cccc2C)CC1 (stereo not given) | -0.353%
O=C(NCc1nnnn1-c1ccc(Cl)cc1)c1ccc([N+](=O)[O-])o1 | -63.2% (active)
O=C(Nc1cccn(Cc2c(Cl)cccc2Cl)c1=O)c1ccc(Cl)cc1 | -83.3% (active)
CCOc1ccc(CNC(=O)C2CCN(c3nnc(-n4cccc4CNc4ccc(C)cc4)s3)CC2)cc1OC | -18.2%
Cc1ccc2c(c1)-c1c(cnn1CC(=O)Nc1ccccc1C#N)CO2 | -27.6%
O=C(OCCN1CCOCC1)C1(c2ccccc2)CCCC1 | -35.5%
CCc1cccc(NC(=O)CN(C)S(=O)(=O)c2ccc3[nH]c4c(c3c2)CCCC4)c1 | 3.8%
Cc1cccc(S(=O)(=O)c2cn(Cc3ccccc3)c3cc(N4CCOCC4)c(F)cc3c2=O)c1 | 17.2%
CC(C)C[C@H]1CN([C@@H](CC(C)C)CN2CCC[C@@H]2CN2C(=O)C(=O)NC[C@@H]2Cc2ccccc2)C(=O)C(=O)N1CCc1ccccc1 | -63.2% (active)
COc1ccc(F)cc1C(=O)COC(=O)c1n[nH]c(=O)c2ccccc12 | 49.5%
CCOc1cccc(CNC(=O)c2ccc(N3CCCC3)c(NC(=O)Nc3ccccc3CC)c2)c1 | -10.9%
COC(=O)[C@]1(S(=O)(=O)c2ccccc2)C[C@@H]2ON=C(c3ccc(OC)cc3)[C@@H]2C1 | 13.3%
Cc1ccc(Cl)cc1N1CCN(C(=O)c2cn(C)c3ccc(S(=O)(=O)N(C)C4CCCCC4)cc3c2=O)CC1 | 19.9%
